Screening data as filed in PubChem.
Hits are enriched below; roughly 10% of the tested compounds scored in any of these assays.
SARS PLpro yeast: SARS-CoV PLP inhibition in yeast; S. cerevisiae expressing SARS-CoV PLpro, growth rescue; Potency, µM (highest dose often 32.9 µM), hits mostly activators; 330,000 tested, 0.19% active; AID 485353; calls by dose curve; also: nearly all actives have a fitted effect of over 55% in size
NS1 inh: influenza NS1 inhibition. AID 2326. 270,000 tested, 0.4% active. Potency, µM (series often up to 46.1 µM); calls by dose curve; also: actives are rising curves; nearly all actives have a fitted effect of over 50% in size
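OD600 was taken as the measure of yeast growth restored by compound in an NS1-expressing S. cerevisiae strain. Cells had been washed out of glucose medium and diluted 1:100 into galactose -URA medium, pH 6.0.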
Pf growth 96h: P. falciparum growth inhibition at 96 hour, primary screen for plastid delayed-death inhibitors; P. falciparum luciferase reporter growth, 96 h; Potency, µM (series often up to 28.7 µM), actives largely listed as inhibitors; 320,000 tested, 6.9% active
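P. falciparum expressing integrated firefly luciferase grown in erythrocytes (2% hematocrit, 0.05% parasitemia final) with compounds for 96 hours at 37 C, 5% CO2. Growth inhibition read as loss of luminescence after adding luciferase detection reagent.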
Pf growth 48h: inhibits P. falciparum growth in the first generation, 48 h. Potency, µM (top dose mostly 28.7 µM), usual class: inhibitors. 310,000 tested, 5.9% active. AID 504832. P. falciparum luciferase growth in erythrocytes, 48 h
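Growth was read as firefly luciferase luminescence after a 48 h, 37 C, 5% CO2 exposure of compounds to reporter-bearing P. falciparum cultures (0.1% parasitemia, 2% hematocrit final) in Albumax-supplemented RPMI 1640.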
Large screens that a line does not name were inactive. Unless noted, calls follow the shape of the dose curve; as a rule, active = well fitted inhibition curve with a large enough effect; inconclusive = small, poorly fitted or top-dose-only effect, or another doubt; inactive = no such curve, though single readings can be large or run the other way.

Cc1cc(C)nc(Nc2cccc(C(F)(F)F)c2)n1	none
CC(=O)CCC1CC(c2ccc(Cl)cc2)=NO1 (stereo not drawn)	none (no result: NS1 inh)
Cc1cc(NC(=O)CCCn2cnc([N+](=O)[O-])n2)no1	none
CCCNS(=O)(=O)c1ccc(CCC(=O)Nc2ccc3c(c2)OCCO3)cc1	Pf growth 96h inconclusive, Pf growth 48h inconclusive
CC(C)(C)c1ccccc1NC(=O)CN1C(=O)NC2(CCCCCC2)C1=O	none (no result: NS1 inh)
Cn1c(=O)cc(SCC(=O)Nc2ccc3c(c2)OCO3)c2ccccc21	Pf growth 96h 2.9µM
CN=C(NC#N)NCCSCc1csc(N=C(N)N)n1	none (no result: SARS PLpro yeast, NS1 inh)
Nc1nc(N)c2nc(-c3ccccc3)c(N)nc2n1	NS1 inh inconclusive, Pf growth 96h 3.8µM, Pf growth 48h 1.7µM
COc1ccccc1C(O)(C(=O)NNc1ccccc1C)c1ccccc1OC	Pf growth 96h 6.6µM, Pf growth 48h inconclusive
COc1cc2c(cc1OC)CN(C(=O)c1ccc(Cl)c(S(=O)(=O)N3CCCC3)c1)CC2	none (no result: NS1 inh, Pf growth 96h, Pf growth 48h)
O=C(COC(=O)c1ccc(OC(F)F)cc1)NCCNC(=O)COC(=O)c1ccc(OC(F)F)cc1	none
O=C(Nc1cccc(S(=O)(=O)NCc2ccco2)c1)c1cccc(Cl)c1	none (no result: NS1 inh, Pf growth 96h, Pf growth 48h)
CC(C)c1ccc(N(CC(=O)NCc2ccco2)C(=O)CCC(=O)Nc2ccccn2)cc1	Pf growth 96h 0.74µM
CS(=O)(=O)c1cccc(C(=O)Nc2cccc(S(=O)(=O)N3CCCC3)c2)c1	Pf growth 96h inconclusive (no result: NS1 inh)
O=C(CCCN1C(=O)C(c2ccccc2)Oc2cccnc21)NCCc1ccc(Cl)cc1 (stereo not drawn)	Pf growth 96h 9.3µM, Pf growth 48h inconclusive
CCN(CC)CC(=O)Nc1ccc(-c2nc3cc(NC(=O)CN(CC)CC)ccc3o2)cc1	Pf growth 48h 2.62µM
CC1=C(C)CC(C(=O)NCc2cccc(Cl)c2)C(C(=O)O)C1 (stereo not drawn)	Pf growth 96h 13µM
Cc1c(C(=O)N(CC(C)C)c2c(N)n(Cc3ccccc3)c(=O)[nH]c2=O)sc2nc3n(c(=O)c12)CCC3	Pf growth 96h inconclusive, Pf growth 48h 8.28µM (no result: NS1 inh)
CN(C)c1cc[n+](CC(=O)Nc2cccc([N+](=O)[O-])c2)cc1	NS1 inh inconclusive, Pf growth 96h inconclusive, Pf growth 48h inconclusive
O=C(Nc1ccc(Oc2ccc(NC(=O)Nc3ccccc3Cl)cc2)cc1)Nc1ccccc1Cl	Pf growth 96h 1.5µM, Pf growth 48h 1.9µM
CCN(CC)C1=NC(=[N+](CC)CC)c2ccccc21	Pf growth 96h 0.29µM, Pf growth 48h 0.74µM
CCOC(=O)C1=CN(c2cccc(F)c2)C=C(C(=O)OCC)C1c1cc(OC)c(O)c([N+](=O)[O-])c1	Pf growth 96h inconclusive, Pf growth 48h 10µM
CCn1c(=O)n(CC)c2cc(N3CCCC3)c(NC(=O)c3ccccc3C)cc21	Pf growth 96h 9.3µM, Pf growth 48h inconclusive
CCCCn1c(N)c(N(CC(C)C)C(=O)c2cccc(S(=O)(=O)N3CCN(C)CC3)c2)c(=O)[nH]c1=O	none (no result: NS1 inh)
O=C1CC(SC(=Nc2ccccc2)Nc2ccccc2)C(=O)N1c1ccc(Cl)cc1 (stereo not drawn)	Pf growth 96h inconclusive, Pf growth 48h inconclusive
C=CCn1c(SCC(=O)NCc2ccc3c(c2)OCO3)nc2scc(-c3ccc(F)cc3)c2c1=O	none (no result: Pf growth 48h)
Cc1ccc(C)c(NC(=S)NNC(=O)c2csc(C(C)C)c2)c1	SARS PLpro yeast 10µM
N#Cc1ccc[n+](CC(=O)c2ccc(Cl)cc2)c1	Pf growth 96h 7.38µM
Cc1cc(N(CC(=O)NC(C)C)S(C)(=O)=O)ccc1Br	Pf growth 96h inconclusive
O=C(NCC1CCCO1)c1cnc(Cl)c(Cl)c1 (stereo not drawn)	Pf growth 48h inconclusive
CCN1CCN(Cc2ccc(NC(=O)c3ccc(C)c(NC(=O)c4c[nH]c5cc(C(F)(F)F)ccc5c4=O)c3)cc2C(F)(F)F)CC1	NS1 inh inconclusive, Pf growth 96h 0.52µM, Pf growth 48h 0.59µM
CCC(C(=O)Nc1cc(C(=O)O)ccc1C)c1ccccc1 (stereo not drawn)	none
CCCNC(=O)C(Cc1ccccc1)NC(=O)c1ccc(C(F)(F)F)cc1 (stereo not drawn)	Pf growth 96h inconclusive (no result: NS1 inh)
CC1CN(c2nc3ccccc3nc2C(C#N)C(=O)OC2CCCCC2)CC(C)O1 (stereo not drawn)	Pf growth 96h inconclusive, Pf growth 48h 2.08µM
COc1ccc(C[C@H]2CN3C(=NC[C@H]3C)N2CCNC(=O)c2ccc(C)c(Br)c2)cc1	Pf growth 96h 3.7µM
COc1ccccc1N1CCN(C(=O)CCc2nnc3ccc(N4CCOCC4)nn23)CC1	Pf growth 96h inconclusive
CCCNC(=O)c1cn(CC)c2cc(N3CCN(C)CC3)c(F)cc2c1=O	Pf growth 96h inconclusive (no result: Pf growth 48h)
COc1ccc(NC(=O)CCl)cn1	Pf growth 96h 10µM, Pf growth 48h 8.3µM
O=C(NCc1cccs1)c1cc(S(=O)(=O)N2CCOCC2)c(Cl)cc1Cl	Pf growth 96h inconclusive
COC(=O)C1(CC2CC(c3ccncc3)=NO2)CCN(C(=O)OC(C)(C)C)CC1 (stereo not drawn)	Pf growth 96h inconclusive, Pf growth 48h inconclusive (no result: NS1 inh)
CC1=C(C(=O)OCc2ccccc2)C(c2ccc(C)o2)C2=C(CCCC2=O)N1 (stereo not drawn)	Pf growth 48h 12µM
Cc1cc(N2CCN(C)CC2)ccc1NC(=O)c1cccc(S(=O)(=O)N2CCc3ccccc3C2)c1	Pf growth 96h 10µM, Pf growth 48h inconclusive
CCOC(=O)C1=C(Nc2ccc(C)cc2)CC(C)(O)C(C(=O)OCC)C1c1ccccc1 (stereo not drawn)	NS1 inh inconclusive, Pf growth 96h 13µM, Pf growth 48h 12µM
CN1CCN(S(=O)(=O)c2ccc(NC(=O)c3cccc(S(=O)(=O)N4CCCC4)c3)cc2)CC1	Pf growth 96h inconclusive, Pf growth 48h 12µM
Cc1ccc(C(=O)NNC(=O)c2cc(OCC(F)(F)F)ccc2OCC(F)(F)F)cc1	none
CCO[C@@H]1OC(C(=O)N2CCCCCCC2)=C[C@H](c2ccc3c(c2)OCO3)[C@H]1CCCO	Pf growth 96h inconclusive, Pf growth 48h inconclusive
COc1ccc(NC(=S)NC(NC(=O)/C=C/c2ccccc2)C(Cl)(Cl)Cl)cc1 (stereo not drawn)	Pf growth 96h 2.3µM, Pf growth 48h inconclusive
COc1cccc(C(NC(=O)c2ccccc2F)NC(=O)c2ccccc2F)c1	Pf growth 96h inconclusive, Pf growth 48h 13µM
CN(CC(=O)Nc1ccc(F)c(F)c1F)C(=O)c1n[nH]c(=O)c2ccccc12	none (no result: NS1 inh, Pf growth 96h, Pf growth 48h)
CCC(=O)Nc1ccc(S(=O)(=O)N2CCOCC2)cc1	none (no result: Pf growth 48h)
CC(C)n1nnnc1SCC(=O)NNC(=O)C1CCCCC1	none
O=CN1CCN(S(=O)(=O)c2ccc(S(=O)(=O)NC3CCCCC3)cc2)CC1	none
COc1cc(/C=N/NC(=O)CCN2CCN(C(c3ccccc3)c3ccccc3)CC2)ccc1O	Pf growth 96h 11.7µM, Pf growth 48h inconclusive
CCOC(=O)C1(Cc2ccccc2)CCN(Cc2cccc(OC)c2O)CC1	Pf growth 96h 10.4µM, Pf growth 48h inconclusive
Cc1ccccc1CN1CCN(CC2CC2)CC1CCO (stereo not drawn)	none
